The whole screen tested about 16,000 compounds, of which about 2,600 (16%) were called active. About 20% were inconclusive and are not listed. The call rests on the fitted dose curve; in most records, active means well fitted curve in the direction sought with a large enough effect; inconclusive means small, poorly fitted or top-dose-only effect, or effect the other way; inactive means no such curve, though single readings can be large or run the other way. Not all results are given here.
target: Cytochrome P450 2D6 (Homo sapiens) (UniProt P10635); experiment: Cytochrome panel assay with activity outcomes; details: recombinant CYP, pro-luciferin dealkylation, luminescence, p450-cyp2d6; series mostly up to 57.1 µM
On the % scale 0 is the no-effect control and ±100 the full control effect.

Sequence of Cytochrome P450 2D6 (Homo sapiens) (P10635 whole entry, looked up): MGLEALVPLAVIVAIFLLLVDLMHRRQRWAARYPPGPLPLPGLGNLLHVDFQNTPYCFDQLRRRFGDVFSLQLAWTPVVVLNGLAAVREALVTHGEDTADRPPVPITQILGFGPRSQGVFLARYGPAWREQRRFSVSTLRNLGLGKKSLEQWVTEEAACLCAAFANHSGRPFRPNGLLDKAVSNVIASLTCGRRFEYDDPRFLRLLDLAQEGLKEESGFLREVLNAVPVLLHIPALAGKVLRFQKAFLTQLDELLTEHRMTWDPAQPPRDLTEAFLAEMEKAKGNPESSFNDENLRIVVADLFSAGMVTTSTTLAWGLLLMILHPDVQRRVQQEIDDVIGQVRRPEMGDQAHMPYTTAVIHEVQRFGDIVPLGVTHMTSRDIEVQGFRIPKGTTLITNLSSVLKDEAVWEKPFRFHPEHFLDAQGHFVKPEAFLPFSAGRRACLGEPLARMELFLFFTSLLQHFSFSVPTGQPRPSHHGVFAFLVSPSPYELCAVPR

| SMILES | AC50 | activity, negative = inhibition |
| --- | --- | --- |
| CCN(CC)C(=O)CSc1nnc(C2CCCCC2)o1 | inactive |  |
| O=S(=O)(c1ccccc1S(=O)(=O)N1CCCCC1)N1CCCCC1 | inactive |  |
| COC(=O)[C@@]1(Cc2ccc(F)cc2)[C@H]2c3cc(C(=O)N(C)C)n(Cc4c(CO)[nH]cc(C)c4=O)c3C[C@H]2CN1C(=O)c1ccccc1 | 15.8 µM (active) |  |
| O=C(CCNS(=O)(=O)c1cccs1)N1CCCCCC1 | inactive |  |
| NNS(=O)(=O)c1cc(C(=O)O)cc(C(=O)O)c1 |  | 5.99% [at 11.4 µM] (inactive) |
| COc1cc(N2CCOCC2)ncn1 | inactive |  |
| Cc1noc(C)c1C(=O)N1CCC[C@@]2(CCN(C(=O)NC(C)C)C2)C1 | inactive |  |
| CCC(=O)O[C@H](CC(=O)O)C[N+](C)(C)C | inactive |  |
| NNC(=O)Cc1cccnc1 |  | 8.36% [at 11.4 µM] (inactive) |
| CCOC(=O)[C@@]12C[C@@H]1/C(=N/O)c1ccccc1O2 | inactive |  |
| COc1ccc(-c2nc3cnc(OC)nc3n(-c3ccc(OC)cc3)c2=O)cc1 | inactive |  |
| CC(C)C(O)(C#CCN1CCCC1)c1ccccc1 (stereo not drawn) | 14.1 µM (active) |  |
| CCN1C(=O)[C@H]2[C@H]3[C@H](O)[C@H](O)C/C(=N/NC(=O)OCc4ccccc4)[C@@H]3CC[C@@H]2C1=O |  | 10.8% [at 11.4 µM] (inactive) |
| O=C(COc1cccc2ccccc12)NNC(=O)c1cccs1 | inactive |  |
| CC(C)Sc1cc(N2CCCC2)nc(-c2ccc(F)cc2)n1 | inactive |  |
| CCN1C(=O)[C@H]2[C@H]3[C@H](O)[C@H](O)C/C(=N/OC[C@@H](O)COCc4ccco4)[C@H]3CC[C@@H]2C1=O |  | -6.12% [at 11.4 µM] (inactive) |
| CC(=O)Nc1ccc(NCN2C(=O)C3C4CCC(C4)C3C2=O)cc1 (stereo not drawn) | inactive |  |
| Cn1c(=O)cc(SCC(=O)NCCCN2CCOCC2)c2ccc(Cl)cc21 | inactive |  |
| CCCCN(CCCC)CCCOC(=O)c1ccc(N)cc1 | 0.00631 µM (active) |  |
| Cc1ccc(C2C(C=Nc3c(C)n(C)n(-c4ccccc4)c3=O)=C(c3ccccc3)Oc3ccccc32)cc1 (stereo not drawn) | inactive |  |
| Nc1c2c(nc3ccccc13)CCC[C@H]2O | inactive |  |
| CC(=O)SC[C@@H](Cc1ccccc1)C(=O)NCC(=O)OCc1ccccc1 | 0.316 µM (active) |  |
| CN1CCc2ccccc2[C@@H]1Cc1ccccc1NC(=O)c1sc2ccccc2c1Cl | 0.0794 µM (active) |  |
| O=C=Nc1ccc(Cc2ccc(N=C=O)cc2)cc1 (tested in a mixture with another compound) |  | 6.78% [at 11.4 µM] (inactive) |

| SMILES | AC50 | activity, negative = inhibition |
| --- | --- | --- |
| Nc1ccc(S(=O)(=O)Nc2cnc3ccccc3n2)cc1 | inactive |  |
| Cc1nnc(C)n1/N=C/c1ccc(-c2ccccc2)cc1 | inactive |  |
| CN1CCc2cccc3c2[C@H]1Cc1ccc(O)c(O)c1-3 | 12.6 µM (active) |  |
| O=C1NC(c2ccccc2)=NC1(NS(=O)(=O)c1ccccc1)C(F)(F)F (stereo not drawn) | inactive |  |
| C[C@@H]1O[C@H](O[C@@H]2[C@@H](Oc3cc(O)c4c(c3)O[C@H](c3ccc(O)cc3)CC4=O)O[C@@H](CO)[C@@H](O)[C@H]2O)[C@@H](O)[C@H](O)[C@@H]1O | inactive |  |
| COC(=O)c1ccc(Cl)c(NC(=O)c2ccc(-c3ccccc3)cc2)c1 | inactive |  |
| O=C(NCC1COc2ccccc2O1)C1CCN(S(=O)(=O)c2cccc3nsnc23)CC1 (stereo not drawn) | 3.55 µM (active) |  |
| O=C(c1ccncc1)N1CCC[C@@]2(CCN(c3ncccn3)C2)C1 | inactive |  |
| Cc1cc(OC(=O)c2ccccc2Br)cc(=O)n1C | inactive |  |
| O=C1C2CCCN2C(c2ccccc2F)N1c1ccc(Cl)cc1 (stereo not drawn) | inactive |  |
| CC(C)(C)c1cc(C(=O)O)c(CN2CCCCC2)o1 | inactive |  |
| COC(=O)Cn1nc(-c2ccccc2)n(-c2ccccc2)c1=S | inactive |  |
| COC(=O)C1(CC(C)C)C=C2C(=C(c3ccccc3)C(=O)C2C)CN1 (stereo not drawn) | inactive |  |
| Cc1ccccc1C(=O)c1c[nH]c(C(=O)NCC2CCCO2)c1 (stereo not drawn) | inactive |  |
| COc1ccc2c(c1OC)C(=O)O[C@@H]2[C@H]1c2c(cc3c(c2OC)OCO3)CCN1C | inactive |  |
| CC(C)NC[C@H](O)c1ccc(NS(C)(=O)=O)cc1 | inactive |  |
| Cn1c(=NC(=O)CCl)sc2ccccc21 | inactive |  |
| CC(C)CN1CCCC2(CCN(C(=O)c3csnn3)CC2)C1 | 5.01 µM (active) |  |
| Clc1ccc(Sc2cc(N3CCOCC3)nc(-c3ccccc3)n2)cc1 | inactive |  |
| CCOC(=O)C1(S(=O)(=O)c2ccc(Cl)cc2)CCN(Cc2ccc(Cl)cc2)CC1 | 3.55 µM (active) |  |
| Cc1cc(/C=N\NC(=O)c2cccs2)c(C)n1-c1ccc2ncccc2c1 | inactive |  |
| CC[C@H](CO)NCCN[C@@H](CC)CO | inactive |  |
| Cc1cc(C)cc(-n2nnnc2SCC(=O)Nc2nc(-c3ccc(F)cc3)cs2)c1 | inactive |  |
| COC(=O)N1CCC2(CCCN(Cc3ccccc3OC)C2)CC1 | 3.16 µM (active) |  |

| SMILES | AC50 | activity, negative = inhibition |
| --- | --- | --- |
| COc1cc(NS(C)(=O)=O)ccc1Nc1c2ccccc2nc2ccccc12 | inactive |  |
| O=c1oc(-c2cccs2)nc2ccc(Br)cc12 | inactive |  |
| Cn1cccc1C(=O)N1CCC[C@@]2(CCN(Cc3ccccc3)C2)C1 | 2 µM (active) |  |
| O=C(N/N=C\c1ccc(-c2ccccc2[N+](=O)[O-])o1)C1COc2cc3ccccc3cc2O1 (stereo not drawn) | inactive |  |
| CC1(C)S[C@@H]2[C@H](NC(=O)[C@@H](N)c3ccc(O)cc3)C(=O)N2[C@H]1C(=O)O |  | 3.49% [at 25.6 µM] (inactive) |
| Cc1ccccc1OCCCN1CCCC1 | 14.1 µM (active) |  |
| COc1ccc(-c2cc3ccccc3n2CC(O)CNCCO)cc1 (stereo not drawn) | 0.562 µM (active) |  |
| CC1CCCC(NC(=O)CCn2c(=O)oc3ccccc32)C1C (stereo not drawn) | inactive |  |
| Cc1cc(N)c2cc(NC(=O)Nc3ccc4nc(C)cc(N)c4c3)ccc2n1 |  | 7.45% [at 11.4 µM] (inactive) |
| Cc1ccc(-c2noc(CN3CCN(C(c4ccccc4)c4ccccc4)CC3)n2)cc1 | inactive |  |
| COc1c(O)cc2c(c1O)[C@@H]1O[C@@H](CO)[C@@H](O)[C@@H](O)[C@@H]1OC2=O |  | -2.8% [at 25.6 µM] (inactive) |
| COC(=O)c1scc(C)c1NC(=O)Cc1ccccc1 | inactive |  |
| CC(=O)Nc1ccc([N+](=O)[O-])cn1 | inactive |  |
| NCCCCCCCCCCN | inactive |  |
| O=C(N/N=C/c1cccc(Oc2ccccc2)c1)c1cccc(Br)c1 | inactive |  |
| COc1ccc(Oc2nc(C)cc(C)c2S(=O)(=O)c2ccc(C)cc2)cc1 | inactive |  |
| Brc1ccc(-c2nnc(-c3ccccc3)c(N3CCSCC3)n2)cc1 | inactive |  |
| CC(C)OC(=O)C(CC(=O)O)N1CCOCC1 (stereo not drawn) | inactive |  |
| Cc1ccc(C)c(S(=O)(=O)NC(C)C(=O)Nc2ccc(-c3nc4ccccc4s3)cc2)c1 (stereo not drawn) | inactive |  |
| CCOC(=O)n1ccn(C)c1=S | inactive |  |
| CN=c1nc(-c2ccccc2)n(-c2ccccc2)s1 | 31.6 µM (active) |  |
| CC(=O)OC[C@@H]1O[C@@H](O/N=C2/C[C@@H](O)[C@@H](O)[C@@H]3[C@H]4C(=O)N(c5ccc(F)cc5F)C(=O)[C@@H]4CC[C@H]23)[C@H](OC(C)=O)[C@H](OC(C)=O)[C@@H]1OC(C)=O | 3.16 µM (active) |  |
| Cc1ccc(C(=O)Nc2ccc(N3CCOCC3)nc2)cc1 | inactive |  |
| COc1ccccc1Cn1c(=S)[nH]c2cc(C(=O)N3CCN(C)CC3)ccc2c1=O | inactive |  |

| SMILES | AC50 | activity, negative = inhibition |
| --- | --- | --- |
| NC(N)=NC(N)=Nc1ccc(S(N)(=O)=O)cc1 |  | 4.99% [at 11.4 µM] (inactive) |
| O=C(CSc1nc2ccccc2c(=O)n1Cc1ccccc1)NCc1ccco1 | inactive |  |
| O=[N+]([O-])c1ccc(Nc2nc(N/N=C\c3ccc4c(c3)OCO4)nc(N3CCCCC3)n2)cc1 | inactive |  |
| N#Cc1ccc(CN2CC[C@@]3(CCCN(C(=O)c4cc(C(F)(F)F)cc(C(F)(F)F)c4)C3)C2)cc1 | inactive |  |
| N#Cc1ccccc1-c1ccc2ncnc(N3CCNCC3)c2c1 | inactive |  |
| CCc1cc2c(nc1CC)CCN(CC/C(C)=N/O[C@@H](C)CN1CCCc3nc(C)c(C)cc31)C2 | 3.98 µM (active) |  |
| CC(C)c1ccc(N(C(=O)C(F)(F)F)C(C(=O)NC2CCCCC2)c2ccncc2)cc1 (stereo not drawn) | inactive |  |
| O=C(Oc1ccccc1)N1CCC2(CCCN(c3ccc(-c4ccccc4)cc3)C2)CC1 | inactive |  |
| CC(C)c1ccc(/C=C2\C=C(c3ccc4ccccc4c3)OC2=O)cc1 |  | 2.54% [at 11.4 µM] (inactive) |
| CCOC(=O)CNc1c(-c2ccccc2)nc2ccc(Cl)cn12 | 7.94 µM (active) |  |
| CS(=O)(=O)c1ccc([C@H](O)[C@H](CO)NC(=O)C(Cl)Cl)cc1 |  | -2.23% [at 25.6 µM] (inactive) |
| COc1ccc2[nH]cc(CCNc3nc(-c4cccnc4)nc4ccccc34)c2c1 | 6.31 µM (active) |  |
| Cn1c(=O)c(CCc2ccccc2)nc2cncnc21 | inactive |  |
| CC1CCC(NC(=O)CC(C)(C)Cc2nc3ccccc3c(=O)[nH]2)CC1 (stereo not drawn) | inactive |  |
| O=C(c1ccncc1)N1CCC2(CC1)CCN(c1cccc(-c3ccccc3)c1)CC2 | 7.94 µM (active) |  |
| COc1cccc(-c2noc(Cn3nc(C)c([N+](=O)[O-])c3C)n2)c1 | inactive |  |
| O=C(NCCCN1CCOCC1)c1cc2c(s1)CSC2 | 1.26 µM (active) |  |
| c1cncc(-c2nc(N3CCNCC3)c3ccccc3n2)c1 | 7.94 µM (active) |  |
| CCc1nc(N[C@H](C(=O)O)C(C)CC)c2oc3ccccc3c2n1 (stereo partly drawn) | inactive |  |
| C[C@@H](Cc1ccccc1)Nc1ncnc2c1ncn2[C@@H]1O[C@@H](CO)[C@H](O)[C@@H]1O | inactive |  |
| CCOc1ccc(C(C)=O)cc1N1C(=O)C2C3C=CC(O3)C2C1=O (stereo not drawn) | inactive |  |

— PubChem BioAssay AID1851 (National Center for Advancing Translational Sciences (NCATS), 2009)
